Laboratory results published in PubChem BioAssay (NCATS).
Results filed as inconclusive are left out. Activity calls are given as the source filed them. Unless noted, calls come from the whole dose curve; as a rule, active = well fitted curve in the direction sought with a large enough effect; inconclusive = small, poorly fitted or top-dose-only effect, or another doubt; inactive = no such curve, though single readings can be large; an effect the other way counts as inactive or inconclusive.

Tests used:
[1] = Cellular Toxicity (caspase-3) NIH 3T3 (AID 666)
Summary of the method: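 Mouse NIH 3T3 fibroblasts (1000/well) treated 16 h at 37 C; caspase-3/7 activity measured by Caspase-Glo 3/7 luminescence after 20 min. Normalized to DMSO and 100 uM tamoxifen; AC50 from Hill fits.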

[2] = Cellular Toxicity (caspase-3) Renal Proximal Tubule (AID 667);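 note: cells exposed to compound for 16 hours at 37 °C before detection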
Summary of the method: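 Caspase-Glo 3/7 read-out, rat primary kidney proximal tubule cells. Compound exposure 16 h, 37 °C; detection after 1 h at RT. Activity scaled to DMSO and 10 uM staurosporine.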

[3] = target: Cytochrome P450 3A4 (Homo sapiens) (UniProt P08684); assay: qHTS Assay for Inhibitors and Substrates of Cytochrome P450 3A4 (AID 884); note: series mostly up to about 57 µM; nearly all actives have a fitted effect of over 50% in size
Summary of the method: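 20 nM human CYP3A4 with 25 uM Luciferin-PPXE (at KM) in 200 mM KPO4, preincubated 10 min with compound; NADPH regeneration started a 60 min RT reaction. Luciferin detected by luminescence, normalized to 57 uM ketoconazole as full inhibition.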

[4] = Confirmation and Secondary Assay for Modulators of Hemoglobin Beta Chain Splicing at IVS2 654 locus (AID 910);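 note: per-well total GFP intensity by laser scanning cytometry after 2-day treatment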
Summary of the method: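 HeLa cells stably carrying EGFP interrupted by mutant beta-globin IVS2-654 intron (CMV-driven) were treated with compound for 2 days at 37C; corrected splicing was scored as total peak GFP intensity per well (488 nm excitation, 500-520 nm emission).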

[5] = Cell Viability - LYMP2-001 (AID 921);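 note: series mostly up to about 92 µM; cells exposed to compound for 24 h at 37 °C; nearly all actives have a fitted effect of over 70% in size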
Summary of the method: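 A lymphoblastoid cell line of human origin was treated with library compounds across a concentration series for 24 hours, and viable cell number was estimated from ATP-driven luciferase light output. Hill modeling gave AC50.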

[6] = Confirmation and Secondary Assay for Modulators of Hemoglobin Beta Chain Splicing at IVS2 705 locus (AID 930);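 note: HeLa cells stably expressing the EGFP-705 splicing reporter; GFP fluorescence per well restored by corrected splicing of the IVS2-705 intron in EGFP; series mostly up to about 46 µM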
Summary of the method: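 Assay measures total GFP intensity per well in HeLa EGFP-705 cells after 2 days with compound; mis-splicing normally truncates EGFP, so fluorescence indicates corrected splicing.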

[7] = MultiTox-Fluor Cytotoxicity Assay - LYMP1-001 - Dead Cells (AID 946)
Summary of the method: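 LYMP1-001 lymphoblastoid cells (2500/well) treated 16 h at 37 C. Dead-cell protease cleavage of bis-AAF-R110 read at Ex/Em 485/520. Normalized to DMSO and 15 uM tetraoctylammonium bromide; AC50 from Hill fits.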

[8] = MultiTox-Fluor Cytotoxicity Assay - LYMP1-001 - Live Cells (AID 947)
[9] = Cell Viability - LYMP1-002 - Assay at 16 hr (AID 948)
Summary of the method: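 In this qHTS, lymphoblastoid LYMP1-002 cells (human) receive compounds for 16 hr at 37 C. Viability is taken from CellTiter-Glo ATP luminescence, and AC50 derives from standard Hill fits.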

[10] = target: Guanine nucleotide-binding protein G(i) subunit alpha-1 (Homo sapiens) (UniProt P63096); assay: qHTS Assay for Inhibitors of RGS12 GoLoco Motif Activity (Green Fluorophore) (AID 879);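 note: negative values mean loss of peptide binding seen as reduced polarization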
Summary of the method: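 Fluorescence polarization assay: 50 nM Gαi1 with 10 nM FITC-labeled RGS12 GoLoco peptide in 10 mM Tris pH 7.5, 150 mM NaCl, 0.1 mM GDP, 0.05% NP40, 10 min at room temperature with compound.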

[11] = qHTS Assay for Identification of Small Molecule Antagonists for NFkB Signaling Pathway (AID 895; active = well fitted inhibition curve with a large enough effect in the signal ratio, with a control signal flat, not every such curve was filed as active; the % refers to the signal ratio; note: potency is the fitted concentration of half-maximal effect)
Summary of the method: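 NFkB-bla ME-180 cervical carcinoma cells with beta-lactamase reporter under NFkB response element; compounds added, then TNF alpha at 10 pM final (EC50), 5 h at 37 C. LiveBLAzer substrate 2 h, room temperature; emission 460/530 nm at 405 nm excitation.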

[12] = qHTS Assay for Identification of Small Molecule Agonists for Thrombopoietin (TPO) Signaling Pathway (AID 917)
Summary of the method: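 IL-3-dependent murine pro-B Ba/F3 cells, stably transfected with human TPO receptor and GpIIb-promoter luciferase, are incubated 24 hrs at 37 C with test compound and 26 pM TPO; luciferase signal is read after 10 min at room temperature.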

[13] = target: Muscarinic acetylcholine receptor M1 (Rattus norvegicus) (UniProt P08482); assay: qHTS Assay for Antagonists of Acetylcholine Muscarinic M1 Receptor: Measurement of IP-One Response (AID 944); note: nearly all actives have a fitted effect of over 75% in size
Summary of the method: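 CHO cells stably expressing rat M1, pretreated 10 min with compound, then stimulated 30 min with carbachol at EC80 (200 nM) in LiCl-containing buffer pH 7.4; IP1 accumulation read by HTRF competition (665/620 nm).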

[14] = target: Pyruvate kinase (Leishmania mexicana) (UniProt Q27686); assay: qHTS Validation Assay for Inhibitors of Leishmania Mexicana Pyruvate Kinase (AID 945)
Summary of the method: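 Pyruvate kinase activity of E451W LmPYK (0.2 nM) was followed as ATP output after 1 h at room temperature with 0.5 mM PEP and 0.1 mM ADP, detected by PKLight luminescence.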

[15] = target: Cytochrome P450 2C19 (Homo sapiens) (UniProt P33261); assay: qHTS Assay for Inhibitors and Substrates of Cytochrome P450 2C19 (AID 899); note: nearly all actives have a fitted effect of over 60% in size
Summary of the method: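 In 50mM KPO4, the reaction held 5nM enzyme and KM-level (10uM) Luciferin-H EGE; it ran 60 min at 37C after NADPH regeneration and a 10 min compound preincubation. Luminescence values were scaled to 57uM ketoconazole as complete inhibition.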

[16] = target: Cytochrome P450 2C9 (Homo sapiens) (UniProt P11712); assay: qHTS Assay for Inhibitors and Substrates of Cytochrome P450 2C9 (AID 883); note: nearly all actives have a fitted effect of over 60% in size
Summary of the method: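 CYP2C9 deoxyluciferin hydroxylation, 37C, 60 min with NADPH regeneration; 10nM enzyme, 100uM Luciferin-H (KM). Glo detection reagent stopped reaction; luminescence normalized to sulphaphenazole (57uM) full inhibition.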

[17] = target: Cytochrome P450 2D6 (Homo sapiens) (UniProt P10635); assay: qHTS Assay for Inhibitors and Substrates of Cytochrome P450 2D6 (AID 891);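 note: luciferin methyl ether substrate demethylated by CYP2D6 with NADPH regeneration; nearly all actives have a fitted effect of over 60% in size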
Summary of the method: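 Human CYP2D6 (5 nM) with 30 uM Luciferin-ME EGE (at Km) in 100 mM KPO4, compound preincubated 10 min, then NADPH regeneration system for 60 min at room temperature. Luciferin read by luminescence; normalized to 1.43 uM quinidine.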

Measured: Potency

Pyruvate kinase (Leishmania mexicana), sequence (Q27686 2-499 E452W): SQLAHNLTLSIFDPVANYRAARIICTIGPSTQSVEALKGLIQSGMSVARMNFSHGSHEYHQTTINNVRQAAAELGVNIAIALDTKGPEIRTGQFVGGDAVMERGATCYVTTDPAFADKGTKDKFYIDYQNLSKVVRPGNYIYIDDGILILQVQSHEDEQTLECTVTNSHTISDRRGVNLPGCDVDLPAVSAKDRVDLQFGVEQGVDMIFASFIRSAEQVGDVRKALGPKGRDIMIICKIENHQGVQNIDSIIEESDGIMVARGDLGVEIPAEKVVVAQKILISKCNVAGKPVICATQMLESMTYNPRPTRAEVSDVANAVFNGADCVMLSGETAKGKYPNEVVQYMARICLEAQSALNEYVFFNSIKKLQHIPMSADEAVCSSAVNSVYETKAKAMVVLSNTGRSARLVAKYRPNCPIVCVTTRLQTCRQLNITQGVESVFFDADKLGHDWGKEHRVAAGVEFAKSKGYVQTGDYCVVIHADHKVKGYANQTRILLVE
Guanine nucleotide-binding protein G(i) subunit alpha-1 (Homo sapiens), sequence (P63096 whole entry, looked up): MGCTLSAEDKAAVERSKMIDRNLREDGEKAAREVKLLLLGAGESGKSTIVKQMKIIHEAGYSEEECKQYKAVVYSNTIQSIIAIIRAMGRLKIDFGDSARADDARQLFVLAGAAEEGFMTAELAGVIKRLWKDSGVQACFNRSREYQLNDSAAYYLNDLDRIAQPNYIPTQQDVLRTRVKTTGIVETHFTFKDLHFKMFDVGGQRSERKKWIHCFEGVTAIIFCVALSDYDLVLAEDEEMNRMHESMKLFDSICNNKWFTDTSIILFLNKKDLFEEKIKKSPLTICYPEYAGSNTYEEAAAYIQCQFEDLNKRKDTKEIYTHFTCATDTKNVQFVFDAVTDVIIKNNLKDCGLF
Cytochrome P450 3A4 (Homo sapiens), sequence (P08684 whole entry, looked up): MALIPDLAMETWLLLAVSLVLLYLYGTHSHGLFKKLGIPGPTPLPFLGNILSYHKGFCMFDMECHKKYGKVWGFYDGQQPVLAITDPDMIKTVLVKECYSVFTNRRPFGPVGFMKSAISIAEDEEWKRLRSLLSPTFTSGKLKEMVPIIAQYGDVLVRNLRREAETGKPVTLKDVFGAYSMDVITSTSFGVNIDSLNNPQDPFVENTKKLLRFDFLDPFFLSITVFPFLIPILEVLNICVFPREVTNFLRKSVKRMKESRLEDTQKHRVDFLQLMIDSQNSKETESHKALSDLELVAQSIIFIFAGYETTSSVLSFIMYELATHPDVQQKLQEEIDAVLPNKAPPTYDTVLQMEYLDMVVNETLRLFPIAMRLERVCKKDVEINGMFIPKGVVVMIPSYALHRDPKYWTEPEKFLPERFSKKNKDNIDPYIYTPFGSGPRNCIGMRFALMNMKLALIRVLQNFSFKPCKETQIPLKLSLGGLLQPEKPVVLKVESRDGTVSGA
Muscarinic acetylcholine receptor M1 (Rattus norvegicus), sequence (P08482 whole entry, looked up): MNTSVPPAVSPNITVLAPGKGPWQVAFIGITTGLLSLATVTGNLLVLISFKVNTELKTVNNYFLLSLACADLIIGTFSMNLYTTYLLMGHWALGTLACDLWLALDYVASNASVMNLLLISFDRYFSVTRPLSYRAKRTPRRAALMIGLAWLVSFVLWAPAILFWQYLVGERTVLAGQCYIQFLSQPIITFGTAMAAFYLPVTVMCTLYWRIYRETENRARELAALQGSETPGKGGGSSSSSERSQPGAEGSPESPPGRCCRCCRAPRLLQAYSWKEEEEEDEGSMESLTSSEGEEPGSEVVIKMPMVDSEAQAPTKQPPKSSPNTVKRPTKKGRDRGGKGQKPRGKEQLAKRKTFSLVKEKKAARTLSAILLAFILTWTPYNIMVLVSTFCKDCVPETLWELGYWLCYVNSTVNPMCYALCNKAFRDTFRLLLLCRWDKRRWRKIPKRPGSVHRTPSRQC
Cytochrome P450 2C19 (Homo sapiens), sequence (P33261 whole entry, looked up): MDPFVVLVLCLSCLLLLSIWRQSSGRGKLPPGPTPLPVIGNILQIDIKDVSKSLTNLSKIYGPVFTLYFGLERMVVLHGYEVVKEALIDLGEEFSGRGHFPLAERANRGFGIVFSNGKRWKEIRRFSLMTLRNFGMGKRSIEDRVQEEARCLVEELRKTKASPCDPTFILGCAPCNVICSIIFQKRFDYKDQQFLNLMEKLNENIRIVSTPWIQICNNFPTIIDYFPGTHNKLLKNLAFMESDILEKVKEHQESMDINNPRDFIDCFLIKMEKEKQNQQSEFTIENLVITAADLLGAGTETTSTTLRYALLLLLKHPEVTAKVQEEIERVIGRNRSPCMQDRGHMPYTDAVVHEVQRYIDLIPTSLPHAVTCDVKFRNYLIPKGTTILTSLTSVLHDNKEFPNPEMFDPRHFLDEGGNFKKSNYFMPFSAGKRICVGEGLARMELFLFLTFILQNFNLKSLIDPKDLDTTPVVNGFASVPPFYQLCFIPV
Cytochrome P450 2C9 (Homo sapiens), sequence (P11712 whole entry, looked up): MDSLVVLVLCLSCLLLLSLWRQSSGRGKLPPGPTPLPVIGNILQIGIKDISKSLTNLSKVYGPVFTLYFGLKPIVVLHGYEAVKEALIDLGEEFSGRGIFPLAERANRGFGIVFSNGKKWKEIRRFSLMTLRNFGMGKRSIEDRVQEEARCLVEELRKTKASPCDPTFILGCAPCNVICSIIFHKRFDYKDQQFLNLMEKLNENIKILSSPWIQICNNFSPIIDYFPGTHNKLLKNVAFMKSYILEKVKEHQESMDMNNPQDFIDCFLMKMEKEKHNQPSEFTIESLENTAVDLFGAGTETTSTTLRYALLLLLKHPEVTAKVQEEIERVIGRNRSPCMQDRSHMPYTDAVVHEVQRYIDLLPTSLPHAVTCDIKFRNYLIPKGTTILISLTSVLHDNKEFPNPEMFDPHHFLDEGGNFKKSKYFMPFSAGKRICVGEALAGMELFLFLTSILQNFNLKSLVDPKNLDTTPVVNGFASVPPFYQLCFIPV
Cytochrome P450 2D6 (Homo sapiens), sequence (P10635 whole entry, looked up): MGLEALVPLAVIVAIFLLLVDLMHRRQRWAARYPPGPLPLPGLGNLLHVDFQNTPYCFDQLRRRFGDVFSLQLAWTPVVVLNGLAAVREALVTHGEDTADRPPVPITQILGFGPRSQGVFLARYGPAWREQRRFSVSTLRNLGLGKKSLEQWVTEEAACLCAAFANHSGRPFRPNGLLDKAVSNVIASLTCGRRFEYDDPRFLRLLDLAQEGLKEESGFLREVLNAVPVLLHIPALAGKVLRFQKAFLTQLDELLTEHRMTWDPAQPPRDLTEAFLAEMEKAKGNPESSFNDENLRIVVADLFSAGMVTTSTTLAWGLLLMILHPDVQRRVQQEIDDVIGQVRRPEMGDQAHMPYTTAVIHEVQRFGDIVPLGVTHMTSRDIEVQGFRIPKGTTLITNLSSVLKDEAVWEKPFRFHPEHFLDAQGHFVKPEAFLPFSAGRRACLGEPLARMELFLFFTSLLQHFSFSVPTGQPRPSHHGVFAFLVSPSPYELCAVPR

Oc1ccc(Cl)cc1
inactive: [1] | [2] | [3] | [4] | [5] | [6] | [7] | [8] | [9]

COc1cc(OC)c(OC)cc1C=O
inactive: [1] | [2] | [3] | [4] | [5] | [6] | [7] | [9]

C[C@]12CCC(=O)C=C1CC[C@@H]1[C@@H]2CC[C@@]2(C)[C@H]1CC[C@]2(C)O
inactive: [1] | [2] | [3] | [5] | [8] | [9]

Nc1ccccc1C(=O)O
inactive: [1] | [2] | [3] | [5] | [7] | [8] | [9]

CC(C)c1cccc(C(C)C)c1O
inactive: [1] | [2] | [10] | [11] | [4] | [12] | [5] | [6] | [13] | [14] | [7] | [8] | [9]

NCCc1ccc(O)cc1
inactive: [2] | [10] | [3] | [15] | [4] | [12] | [5] | [6] | [13] | [14] | [7] | [8] | [9]

CN1C[C@H](C(=O)N[C@]2(C)O[C@@]3(O)[C@@H]4CCCN4C(=O)[C@H](Cc4ccccc4)N3C2=O)C=C2c3cccc4[nH]cc(c34)C[C@H]21
inactive: [1] | [2] | [5] | [7] | [8] | [9]

Nc1ccccc1
inactive: [1] | [2] | [3] | [5] | [7] | [8] | [9]

COC(=O)C(c1ccccc1)C1CCCCN1 (stereo not drawn)
inactive: [1] | [2] | [3] | [5] | [7] | [8] | [9]

COP(=S)(OC)Oc1ccc(SC)c(C)c1
inactive: [1] | [2] | [4] | [5] | [6] | [7] | [8] | [9]

CCCC(C)(COC(N)=O)COC(N)=O
inactive: [1] | [2] | [3] | [5] | [7] | [8] | [9]

CC(C)NC(C)C
inactive: [1] | [2] | [3] | [5] | [7] | [8] | [9]

CCC(C)(C)c1ccc(O)cc1
inactive: [1] | [2] | [3] | [5] | [7] | [8] | [9]

O=C(O)CCCc1ccc(N(CCCl)CCCl)cc1
inactive: [1] | [2] | [10] | [16] | [3] | [17] | [15] | [4] | [6] | [14] | [7] | [9]
active: [11] 8.91 µM
